The list is not random: actives were taken first. Their share in the collection is about 18%.
DT40 TDP1 no CPT – qHTS for Inhibitors of human tyrosyl-DNA phosphodiesterase 1 (TDP1): qHTS in cells in absence of CPT; Potency, µM (doses to about 46.2 µM), for the others: at the highest dose activity change, negative = growth inhibition, hits mostly inhibitors; 15% of 420,000 active; AID 686978, 2013; DT40 Tdp1-/- hTDP1 cells, no CPT, ATP luminescence, 48 h; further: potency means the concentration at half of the fitted maximal effect; nearly all actives have a fitted effect of over 55% in size
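Camptothecin absent (DMSO only). Human TDP1-complemented DT40 knockout cells, 400 cells/well, 37 °C for minimum 48 hr; ATP measured via CellTiter-Glo, 30 min dark incubation, luminescence.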
Six1-Eya2 inh – blocks human Six1 binding to Eya2. Q15475+O00167. AlphaScreen GST-Six1/His-Eya2 binding, biochemical; stronger effect = lower value. activity change, % (no concentration beside the values). 0.56% of 360,000 active. AID 651725; in the data active means activity change below about -65%; inconclusive means mostly about -30% to -63%
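GST-Six1 + His-Eya2 (5X stock: 250/500 nM); Tris pH 8.0, 300 mM NaCl, 0.05% BSA, 0.02% Tween 20; GSH donor/Ni acceptor beads; 1 h 37 °C dark; AlphaScreen readout.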
CtBP-E1A inh – inhibitors of CtBP/E1A interaction. 0.49% of 340,000 active. activity change, % (no concentration beside the values). AlphaScreen GST-E1A/His-CtBP binding, 1536-well; stronger effect = lower value; in the data active means activity change below about -65%; inconclusive means mostly about -30% to -63%
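Protein mix (5X: 125 nM each GST-E1A, His-CtBP) was incubated with pinned compound 2 h at 37 deg C in dark, in 50 mM Tris pH 8.0 buffer with 300 mM NaCl. Glutathione donor and nickel acceptor beads followed; AlphaScreen signal read after 1 h.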
DT40 TDP1 CPT – DT40-hTDP1 cell growth loss with CPT; chicken DT40 Tdp1-/-;hTDP1 cells + 20 nM CPT, ATP luminescence, 48 h; Potency, µM (series often up to 46.2 µM), inactives show at the highest dose activity change, negative = growth inhibition, usual class: inhibitors; 12% of 420,000 active; AID 686979; further: potency means the concentration at half of the fitted maximal effect; nearly all actives have a fitted effect of over 55% in size
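Chicken DT40 Tdp1-/- cells complemented with human TDP1, 400 cells/well, exposed to compounds plus 20 nM camptothecin for at least 48 h at 37 C; viability read as ATP content by CellTiter-Glo luminescence.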
TDP1 block – TDP1 (human) enzyme inhibition; 0.28% of 350,000 active; AID 485290; recombinant TDP1, AlphaScreen DNA substrate cleavage; Potency, µM (titrated, usually from 130 µM), without a hit: top-dose activity change, negative = inhibition, most hits filed as inhibitors; further: potency means the concentration at half of the fitted maximal effect; nearly all actives have a fitted effect of over 40% in size
Target sequence (Q9NUW8 whole entry, looked up): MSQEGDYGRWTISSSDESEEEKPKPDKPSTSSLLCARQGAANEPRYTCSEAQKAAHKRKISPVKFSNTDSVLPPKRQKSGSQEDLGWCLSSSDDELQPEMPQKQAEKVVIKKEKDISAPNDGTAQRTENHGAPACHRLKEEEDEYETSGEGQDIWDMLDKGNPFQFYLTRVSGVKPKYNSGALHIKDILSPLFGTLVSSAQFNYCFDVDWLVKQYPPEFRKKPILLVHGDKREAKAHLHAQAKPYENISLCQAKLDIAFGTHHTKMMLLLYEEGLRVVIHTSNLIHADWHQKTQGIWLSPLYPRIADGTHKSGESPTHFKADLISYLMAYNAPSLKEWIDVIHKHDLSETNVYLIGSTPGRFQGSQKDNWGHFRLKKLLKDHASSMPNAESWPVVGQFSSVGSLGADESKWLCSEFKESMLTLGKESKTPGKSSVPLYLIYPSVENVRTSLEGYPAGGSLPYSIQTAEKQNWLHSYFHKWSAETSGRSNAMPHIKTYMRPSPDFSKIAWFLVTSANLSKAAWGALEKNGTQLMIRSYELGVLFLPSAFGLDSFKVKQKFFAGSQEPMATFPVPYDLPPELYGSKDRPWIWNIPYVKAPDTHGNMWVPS
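Here, a 5' biotin and 3' phosphotyrosine-FITC DNA oligonucleotide reports Tdp1 activity: intact substrate bridges AlphaScreen beads, while cleavage leaves a 3' phosphate and drops signal. All incubations at room temperature.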
IL-1B inflam inh – inhibitors of inflammasome signaling (IL-1 beta secretion). 4.7% of 360,000 active. THP-1 LPS/ATP IL-1B secretion, AlphaLISA, 16 h; stronger effect = lower value. AID 743279. activity change, % at 57.5 µM; in the data active means activity change below about -50%; inconclusive means mostly about -30% to -49%
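THP-1 cells pretreated 1 hr with compounds (up to 57.5 uM final), then stimulated with LPS (250 ng/mL final) plus ATP (1.25 mM final); secreted IL-1B measured by AlphaLISA after 16 hr, decreased signal indicating inhibition.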
Active calls of the source: *; i = inactive; ? = inconclusive; . = no result shown; [ ] = another dose, or the depositor's remark. Unless noted, the call rests on the fitted dose curve; in most records, active means well fitted curve in the direction sought with a large enough effect; inconclusive means small, poorly fitted or top-dose-only effect, or another doubt; inactive means no such curve, though single readings can be large; an effect the other way counts as inactive or inconclusive. On the % scale 0 is the no-effect control and ±100 the full control effect.

SMILES	DT40 TDP1 no CPT	Six1-Eya2 inh	CtBP-E1A inh	DT40 TDP1 CPT	TDP1 block	IL-1B inflam inh
CCCc1ccc2oc(C(=O)N(Cc3ccncc3)CC3CCCO3)c(C)c2c1 (centres undefined)	18µM*	-7	-3	?	-15%	-85*
Cc1ccc(Cc2c(C)nc3nc(SCC(=O)NCCCN4CCCC4)nn3c2C)cc1	-18%	4	-10	6%	.	-13
COc1ccc(OC)c(-c2cnc(OC(C)(C)C)nc2OC(C)(C)C)c1	8.2µM*	3	.	21µM*	5%	72
CCCN(CCC)CCCNC(=O)c1cn(CC)c2ccc(S(=O)(=O)N3CCc4ccccc4C3)cc2c1=O	18µM*	-4	12	21µM*	5%	-103*
CC(C)n1nnnc1C1c2ccccc2C(=O)N1CCc1ccccc1F (centres undefined)	?	16	5	0%	.	41
Cc1ccc(S(=O)(=O)N2CCCCC2CCNC(=O)C(=O)NCc2ccco2)cc1 (centres undefined)	7.3µM*	-11	-5	13µM*	.	-17
CCOC(=O)N1CCN(C(C(=O)NC2CCCC2)c2ccco2)CC1 (centres undefined)	-1%	18	0	?	.	12
C=CCN(CC=C)S(=O)(=O)c1ccc(NC(=S)NC(=O)/C=C/c2ccc(C)cc2)cc1	?	4	-4	?	6%	-2
CCCC1C2C(=O)N(c3ccc(OC)cc3)C(=O)C2ON1c1ccccc1 (centres undefined)	-5%	5	9	0%	2%	-5
COc1cccc2cc(C(=O)CC3(O)C(=O)N(Cc4ccccc4)c4ccccc43)c(=O)oc12 (centres undefined)	6.5µM*	0	6	13µM*	-2%	4
CC(=O)c1ccc(NC(=O)COC(=O)c2c3c(nc4ccccc24)/C(=C\c2cccs2)CCC3)cc1	16µM*	14	10	13µM*	0%	-51*
CCOC(=O)c1sc(NC(=O)CCN2CCCCCC2)c(C(=O)OCC)c1C	?	1	2	?	0%	-99*
CCN(Cc1ccccc1)C(=O)Cn1c(=O)n(-c2ccc(Cl)cc2)c(=O)c2c(C)c(C)sc21	18µM*	.	.	3.7µM*	6%	.
COc1ccc2c(c1)C=C(CN1CCC(CO)(CCc3ccccc3)CC1)CO2	?	-9	-17	?	6%	-60*
Cn1c(=O)n(C)c2cc(S(=O)(=O)N3CCOCC3)ccc21	-19%	0	0	5%	-1%	3
CC(/C=N/NC(=O)NC1CCCCC1)=C\c1ccccc1	21µM*	-6	-1	21µM*	4%	?
CCOc1ccc(-n2c(CCc3ccccc3)n[nH]c2=S)cc1	?	-18	-12	?	5%	5
COc1cccc(NC(=S)N(CCCN2CCOCC2)Cc2cn(C)c3ccccc23)c1	15µM*	?	-11	9.2µM*	5%	-13
CN(C)c1ccc(NC(=O)CSc2nnc(-c3ccco3)c(-c3ccco3)n2)cc1	16µM*	?	?	?	.	-14
CCOc1cccc(/C=N/NC(=O)c2ccc3c(c2)OCCO3)c1O	4.1µM*	?	-87*	2.6µM*	-2%	62
CCC(=C(c1ccc(OC)cc1)c1ccc(OC)cc1)c1cn(CC(O)CN2CCN(C)CC2)c2ccccc12 (centres undefined)	13µM*	-27	-1	10µM*	9%	-106*
CCOC(=O)c1c(C)[nH]c(N=Nc2ccccc2Cl)c1C	?	?	-11	?	12%	-15
CCCCC/S(CC1CC1(Cl)Cl)=N\S(=O)(=O)c1ccc(C)cc1 (centres undefined)	?	3	2	-3%	3%	-5
C=CCNC(=O)/C(=C/c1ccccc1OCC)NC(=O)c1ccccc1	-2%	-2	0	5%	0%	-11
Cc1ccc(NC(=O)N2CCC(CN3CCCCC3)CC2)c(Cl)c1	-24%	.	.	-1%	4%	.
SMILES	DT40 TDP1 no CPT	Six1-Eya2 inh	CtBP-E1A inh	DT40 TDP1 CPT	TDP1 block	IL-1B inflam inh
COc1cc2cc(C)c(Br)c(OC)c2cc1OC	?	4	0	?	.	-27
COc1cc(C2C=C(C34CC5CC(CC(C5)C3)C4)NC(=S)N2)cc(OC)c1OC (centres undefined)	5.8µM*	-20	-2	?	8%	0
O=C(Cn1cnc2c(oc3nc4c(cc32)CCCC4)c1=O)Nc1cccc(Cl)c1	12µM*	12	-16	23µM*	4%	8
O=C1Nc2ccc(Br)cc2C1Cc1ccccc1F (centres undefined)	5%	0	5	38%	1%	19
C/C(=N\OCC(=O)N/N=C/c1ccccc1)c1cccs1	5%	2	4	-12%	1%	-9
CCc1[nH]nc(C(=O)N2CCCC(C(=O)c3cccc(OC(C)C)c3)C2)c1C (centres undefined)	16µM*	25	2	?	5%	?
O=C(/C=C/[C@H]1O[C@@H](n2ccc(=O)[nH]c2=O)[C@H](O)[C@@H]1O)NC(c1ccccc1)c1ccccc1	18%	4	5	6%	.	13
CC1CCC(C(=O)NC(C(=O)OCC(=O)c2ccccc2)C(C)C)CC1 (centres undefined)	18µM*	.	.	18µM*	.	.
CC(=O)Nc1ccc(/C=C(\C#N)C(=O)NCc2ccccc2)cc1	?	2	2	-20%	1%	-68*
O=C(NNC1CC(c2ccccc2)=NN1C(=O)c1ccccc1)c1ccccc1 (centres undefined)	23µM*	14	-22	26µM*	0%	-7
COC(=O)c1cccc(Nc2c(-c3ccc(O)cc3)nc3nc[nH]n23)c1	?	.	.	?	4%	.
COc1cccc(C2CC(c3cccs3)=NN2C(=O)c2ccco2)c1O (centres undefined)	-11%	?	0	-1%	18%	13
Cc1cccc(NC(=O)Cc2nnc(NC(=O)Nc3ccccc3F)s2)c1	-12%	-1	.	-6%	1%	4
CCOC(=O)C1CCN(S(=O)(=O)c2ccc3c(c2)CCCN3C(C)=O)CC1	-18%	-1	1	-6%	1%	73
CC(C)c1ccc(NC(=O)Nc2nc(C(N)C(C)C)cs2)cc1 (centres undefined)	16µM*	-4	-24	15µM*	.	-63*
COc1ccc(NC(=O)C2CCN(S(=O)(=O)c3cccc4cccnc34)CC2)cc1OC	.	.	.	.	0%	.
CC(C)(C)S(=O)N1Cc2cc(C(=O)N3CCc4ccccc4C3)nc(-c3cccc(-c4cccnc4)c3)c2[C@@H]1CCO (some centres undefined)	21µM*	-13	1	?	.	-20

From PubChem
